Experiment [1] is described as follows: AP1 Signaling Pathway (AID 357).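 Further: ME-180 reporter cells stimulated with EGF at its EC50 level; on the % scale 0 is the no-effect control and ±100 the full control effect.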 The settings on record: ME-180 AP-1-bla reporter, EGF-induced, beta-lactamase ratio, 5 h; at 7.69 µM (top of the series) unless noted. The gist of the method:
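Modulation of EGF-driven AP-1 transcription was assessed with a beta-lactamase reporter in ME-180 cells. Compound and EC50 EGF were co-incubated 5 hours at 37 °C before 2.5-hour CCF4 loading at room temperature and dual-emission reading.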

Experiment [2] deals with Cytochrome P450 1A2 (Homo sapiens) (UniProt P05177). Description: p450-cyp1a2 (AID 410; calls by dose curve; further: potency means the concentration at half of the fitted maximal effect). An outline of the steps: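 Luminescent readout of luciferin formed from Luciferin-ME by human CYP1A2; data normalized against complete inhibition by 57 uM furafylline. Enzyme 20nM, substrate 100uM at Km, 100mM KPO4 buffer, 60 min reaction at room temperature.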
A short description of experiment [3]: NFAT Signaling Pathway (AID 444).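 Further: carbachol stimulus at about its EC50 of 1 µM final; on the % scale 0 is the no-effect control and ±100 the full control effect.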 The settings on record: Jurkat NFAT-bla M1, carbachol, beta-lactamase ratio, 5 h; at 7.69 µM (top of the series) unless noted. An outline of the steps: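 Read-out: CCF4 FRET ratio (460 nm/530 nm) after 1 h RT dye loading, used for %activity and AC50 from titration series. Cells: Jurkat NFAT-β-lactamase/M1 line, treated with compound plus 1 uM carbachol for 5 h, 37 °C.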

For experiment [4], the target named is Glucocorticoid receptor (Homo sapiens) (UniProt P04150). Description: GR-GFP Redistribution (AID 450;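 active means compounds whose dose series gives a full or clear partial fitted curve of increased nuclear translocation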; further: potency means the concentration at half of the fitted maximal effect). The note with it: U2OS GR-GFP nuclear translocation, laser cytometry, 2 h.
Experiment [5] shares this target. Description: GR-EFC Redistribution (AID 451; calls by dose curve; further: potency means the concentration at half of the fitted maximal effect). The note with it: CHO-K1 GR-EFC translocation, beta-gal luminescence, 2 h. The gist of the method:
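Translocation of GR-ED fusion to nuclear EA restores b-gal, read by luminescence after 1 h room-temperature detection. Engineered CHO-K1 biosensor cells, 1,000/well, exposed 2 h at 37 C to titrations up to 46 uM final.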

The target of experiment [6] is Mitogen-activated protein kinase 10 (Mus musculus) (UniProt Q61831). Description: JNK3 AlphaScreen Assay (AID 530).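 Further: kinase came from lysate of stimulated human HepG2 cells; signal reports phosphorylation of biotinylated GST-cJun 1-79 at Ser73 with 10 µM ATP; on the % scale 0 is the no-effect control and ±100 the full control effect.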 An outline of the steps:
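Compound titrations were preincubated 15 minutes at room temperature with substrate, antibody and pre-activated JNK3-containing HepG2 lysate. Reactions were started with 10 uM ATP and stopped with EDTA-containing bead buffer for AlphaScreen detection.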
For orientation: In Alpha technology, singlet oxygen from a donor bead excites a nearby acceptor bead.

Experiment [7] concerns the target 3',5'-cyclic-AMP phosphodiesterase 4B (Homo sapiens) (UniProt Q07343). Description: qHTS Assay for Inhibitors of PDE-IV (AID 607; active means well fitted activation curve with a large enough effect in the main read-out, with a control signal flat, not every such curve was filed as active; further: % of control where 0% means no effect). The gist of the method: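 ACTOne HEK293 cells carry a modified cAMP-gated CNG channel and express endogenous PDE4; plated 1000 cells/well, compounds up to 22.9 uM final. Membrane-potential dye fluorescence (ex 535/em 590) was read; parental cells received 10 uM forskolin + 100 uM RO 20-1724.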
(qHTS replaces the single test concentration by a dilution series.)

For experiment [8], the target named is Cytochrome P450 2C9 (Homo sapiens) (UniProt P11712). Description: qHTS Assay for Inhibitors and Substrates of Cytochrome P450 2C9 (AID 883; active means well fitted curve in the direction sought with a large enough effect; an effect the other way counts as inactive or inconclusive; further: on the % scale 0 is the no-effect control and ±100 the full control effect; nearly all actives have a fitted effect of over 60% in size). The gist of the method: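 Inhibition of CYP2C9 is scored as loss of luminescence, with 57uM sulphaphenazole defining 100% inhibition. Substrate Luciferin-H is used at 100uM, equal to its KM; enzyme at 10nM in 25mM KPO4, 60 min at 37C with NADPH regeneration.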

Experiment [9] has as its target Cytochrome P450 2C19 (Homo sapiens) (UniProt P33261). Description: qHTS Assay for Inhibitors and Substrates of Cytochrome P450 2C19 (AID 899; active means well fitted curve in the direction sought with a large enough effect; an effect the other way counts as inactive or inconclusive; further: on the % scale 0 is the no-effect control and ±100 the full control effect; nearly all actives have a fitted effect of over 60% in size). An outline of the steps: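 5nM enzyme + 10uM Luciferin-H EGE (=KM), 50mM KPO4; cpd pin-transferred, 10 min 37C; NADPH regen, 60 min 37C; stopped w/ luciferin detection reagent, 20 min; luminescence. Normalized to 57uM ketoconazole (AC100).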

Experiment [10] is described as follows: Stat Signaling Pathway (AID 446).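 Further: ME-180 cervical cancer cells given 40 pM IL-6 alongside compound; SIE-controlled beta-lactamase reporter measured as 460/530 nm FRET emission ratio; on the % scale 0 is the no-effect control and ±100 the full control effect.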 The settings on record: ME-180 SIE beta-lactamase reporter, IL-6 stimulated, 5 h; at 7.69 µM (top of the series) unless noted. An outline of the steps: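 ME-180 SIE-bla cells; overnight plating; cpd + IL-6 40 pM, 5 h, 37 C; LiveBLAzer 2.5 h RT; 460/530 nm emission ratio. Normalized to 300 pM IL-6 and 125 nM JAK inhibitor controls.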

For experiment [11], the target named is Guanine nucleotide-binding protein G(i) subunit alpha-1 (Homo sapiens) (UniProt P63096). The experiment in a line: qHTS Assay for Inhibitors of RGS12 GoLoco Motif Activity (Green Fluorophore) (AID 879; active means well fitted curve in the direction sought with a large enough effect; an effect the other way counts as inactive or inconclusive;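 further: 0% = labeled peptide with Gαi1 and full inhibition = labeled peptide alone without protein; negative values mean loss of peptide binding seen as reduced polarization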). An outline of the steps: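 Fluorescence polarization assay: 50 nM Gαi1 with 10 nM FITC-labeled RGS12 GoLoco peptide in 10 mM Tris pH 7.5, 150 mM NaCl, 0.1 mM GDP, 0.05% NP40, 10 min at room temperature with compound.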

Experiment [12] deals with Muscarinic acetylcholine receptor M1 (Rattus norvegicus) (UniProt P08482). The experiment in a line: qHTS Assay for Antagonists of Acetylcholine Muscarinic M1 Receptor: Kinetic Measurement of Intracellular Calcium Response (AID 943; active means well fitted curve in the direction sought with a large enough effect; an effect the other way counts as inactive or inconclusive;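 further: Fluo-4 calcium signal as peak divided by basal fluorescence over 4 min; nearly all actives have a fitted effect of over 75% in size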). The gist of the method:
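Rat M1-CHO cells, 2000/well, overnight → Fluo-4 no-wash dye with probenecid, 1 h 37C → compound 10 min, room temp → basal read 6 s → carbachol EC80 (100 nM) → 4 min kinetic read; peak/basal.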

For experiment [13] the target is unchanged. The experiment in a line: qHTS Assay for Antagonists of Acetylcholine Muscarinic M1 Receptor: Measurement of IP-One Response (AID 944; active means well fitted curve in the direction sought with a large enough effect; an effect the other way counts as inactive or inconclusive; further: nearly all actives have a fitted effect of over 75% in size). An outline of the steps: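 M1-CHO (rat), 2000 cells/well, overnight recovery; cpd 10 min; carbachol EC80 (200 nM), 30 min, HEPES buffer + 50 mM LiCl pH 7.4; IP-One HTRF, Ex 337, Em 620/665 nm.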
For experiment [14], the target named is Pyruvate kinase (Leishmania mexicana) (UniProt Q27686). The experiment in a line: qHTS Validation Assay for Inhibitors of Leishmania Mexicana Pyruvate Kinase (AID 945; active means well fitted curve in the direction sought with a large enough effect; an effect the other way counts as inactive or inconclusive;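 further: 0% = DMSO only neutral control wells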). An outline of the steps:
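The enzyme is a highly purified E451W mutant of LmPYK used at 0.2 nM. It converts 0.5 mM PEP and 0.1 mM ADP over 1 h at room temperature; product ATP is quantified by luciferase luminescence relative to DMSO controls.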

Experiment [15] deals with Pyruvate kinase PKM (Homo sapiens) (UniProt P14618). The experiment in a line: qHTS Assay for Activators of Human Muscle Pyruvate Kinase (AID 954; active means well fitted curve in the direction sought with a large enough effect, not every such curve was filed as active;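 further: 0% = uninhibited enzyme and -100% = no enzyme or full thiadiazolimine inhibition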). The gist of the method: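 Luminescence from a luciferase ATP-detection/stop reagent reported PKM2 activity. Reactions contained 0.1 nM purified human enzyme, 0.5 mM PEP, 0.1 mM ADP and 7 mM MgCl2 at pH 7.2, run 1 h at RT.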

For experiment [16], the target named is Alpha-galactosidase A (Homo sapiens) (UniProt P06280). The experiment in a line: Counterscreen for Glucocerebrosidase Inhibitors: qHTS Assay for Human alpha-Galactosidase at pH 4.5 (AID 992; active means well fitted curve in the direction sought with a large enough effect; an effect the other way counts as inactive or inconclusive; further: 0% is about no effect). An outline of the steps:
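Enzyme at 2 nM final was combined with compound (0.7 nM to 77 uM) and 80 uM 4-methylumbelliferyl alpha-D-galactopyranoside in 50 mM citric acid, 0.005% Tween-20, pH 4.5. After 20 min at room temperature, fluorescence was read (Ex 365/Em 440 nm); AC50 came from Hill fits.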
Background: Counterscreens check selectivity or assay interference.

Experiment [17] has as its target alpha-glucosidase (Oryza sativa, rice) (UniProt Q653V4). Description: Counterscreen for Glucocerebrosidase Inhibitors: qHTS Assay for Rice alpha-Glucosidase at pH 5.0 (AID 997; active means well fitted curve in the direction sought with a large enough effect; an effect the other way counts as inactive or inconclusive;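 further: 0% = full activity with enzyme and -100% = basal without enzyme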). The gist of the method: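 Rice alpha-glucosidase (4 nM final) with 400 uM 4-methylumbelliferyl-alpha-D-glucopyranoside in citrate buffer pH 5.0, 20 min at room temperature, stopped at pH 10; fluorescence 365/440 nm, compounds 0.7 nM–77 uM, AC50 from Hill fits.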

The target of experiment [18] is Cytochrome P450 3A4 (Homo sapiens) (UniProt P08684). The experiment in a line: qHTS Assay for Activators of Cytochrome P450 3A4 (AID 885; active means well fitted curve in the direction sought with a large enough effect; an effect the other way counts as inactive or inconclusive; further: nearly all actives have a fitted effect of over 65% in size). An outline of the steps: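 20nM CYP3A4 + 25uM Luciferin-PPXE (=KM), 200mM KPO4; cpd 10 min RT; NADPH regen, 60 min RT; stop w/ detection buffer, 20 min; luminescence. Normalized to 57 uM ketoconazole.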
Experiment [19] is described as follows: qHTS Assay for Identification of Small Molecule Agonists for Thrombopoietin (TPO) Signaling Pathway (AID 917; active means well fitted curve in the direction sought with a large enough effect; an effect the other way counts as inactive or inconclusive; further: on the % scale 0 is the no-effect control and ±100 the full control effect). An outline of the steps: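 Luminescence from a Glycoprotein IIb promoter–driven luciferase reporter served as read-out in murine Ba/F3 cells carrying the human TPO receptor. Cells, deprived of IL-3 overnight, received compounds with 26 pM TPO and were incubated 24 hrs at 37 C.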

Values joined by “and” are separate entries in the source; they are usually repeats but may differ in a detail not shown here. Equal values may be shown once. Unmarked numbers belong to inactive results. Inconclusive results are not listed. Active and inactive are the calls of the source. Unless noted, the call rests on the fitted dose curve; in most records, active means well fitted curve in either direction with a large enough effect (not every such curve was filed as active); inconclusive means small, poorly fitted or top-dose-only effect, or another doubt; inactive means flat fitted curve, though single readings scatter. Bounds are passed on as bounds.

Sequence of Alpha-galactosidase A (Homo sapiens) (P06280 whole entry, looked up): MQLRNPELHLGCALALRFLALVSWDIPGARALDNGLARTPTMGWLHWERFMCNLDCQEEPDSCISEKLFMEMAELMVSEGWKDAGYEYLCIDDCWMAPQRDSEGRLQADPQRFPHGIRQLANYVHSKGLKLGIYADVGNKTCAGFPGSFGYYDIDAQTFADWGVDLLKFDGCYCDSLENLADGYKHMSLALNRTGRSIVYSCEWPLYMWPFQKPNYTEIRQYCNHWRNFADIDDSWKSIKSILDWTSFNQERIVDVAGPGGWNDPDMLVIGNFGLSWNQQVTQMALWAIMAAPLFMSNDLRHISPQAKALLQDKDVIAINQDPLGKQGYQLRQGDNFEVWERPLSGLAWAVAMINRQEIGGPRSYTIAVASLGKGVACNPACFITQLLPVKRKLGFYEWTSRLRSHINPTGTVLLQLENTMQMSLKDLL
Sequence of Guanine nucleotide-binding protein G(i) subunit alpha-1 (Homo sapiens) (P63096 whole entry, looked up): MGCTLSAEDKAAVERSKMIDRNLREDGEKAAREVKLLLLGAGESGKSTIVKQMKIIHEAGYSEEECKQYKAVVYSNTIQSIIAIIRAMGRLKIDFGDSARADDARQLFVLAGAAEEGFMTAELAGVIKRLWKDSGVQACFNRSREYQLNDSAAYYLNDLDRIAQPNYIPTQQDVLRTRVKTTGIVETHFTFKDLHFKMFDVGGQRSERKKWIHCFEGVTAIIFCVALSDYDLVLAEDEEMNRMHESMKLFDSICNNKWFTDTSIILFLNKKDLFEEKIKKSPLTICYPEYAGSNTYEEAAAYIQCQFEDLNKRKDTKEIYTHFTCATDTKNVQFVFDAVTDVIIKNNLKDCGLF
Sequence of Pyruvate kinase (Leishmania mexicana) (Q27686 2-499 E452W): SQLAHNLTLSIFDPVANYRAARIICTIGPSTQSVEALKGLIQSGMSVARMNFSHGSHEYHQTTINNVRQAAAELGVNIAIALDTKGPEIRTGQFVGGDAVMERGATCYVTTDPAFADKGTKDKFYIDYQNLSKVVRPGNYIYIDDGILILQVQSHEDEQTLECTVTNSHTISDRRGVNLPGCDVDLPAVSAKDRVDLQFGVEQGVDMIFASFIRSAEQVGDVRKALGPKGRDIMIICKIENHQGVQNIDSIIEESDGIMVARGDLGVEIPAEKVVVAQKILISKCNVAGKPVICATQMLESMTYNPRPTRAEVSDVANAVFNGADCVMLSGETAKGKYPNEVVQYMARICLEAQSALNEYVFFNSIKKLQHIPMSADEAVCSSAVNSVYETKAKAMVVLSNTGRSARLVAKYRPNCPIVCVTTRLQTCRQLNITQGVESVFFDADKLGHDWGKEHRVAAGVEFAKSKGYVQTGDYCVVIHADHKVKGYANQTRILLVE
Sequence of Pyruvate kinase PKM (Homo sapiens) (P14618 whole entry, looked up): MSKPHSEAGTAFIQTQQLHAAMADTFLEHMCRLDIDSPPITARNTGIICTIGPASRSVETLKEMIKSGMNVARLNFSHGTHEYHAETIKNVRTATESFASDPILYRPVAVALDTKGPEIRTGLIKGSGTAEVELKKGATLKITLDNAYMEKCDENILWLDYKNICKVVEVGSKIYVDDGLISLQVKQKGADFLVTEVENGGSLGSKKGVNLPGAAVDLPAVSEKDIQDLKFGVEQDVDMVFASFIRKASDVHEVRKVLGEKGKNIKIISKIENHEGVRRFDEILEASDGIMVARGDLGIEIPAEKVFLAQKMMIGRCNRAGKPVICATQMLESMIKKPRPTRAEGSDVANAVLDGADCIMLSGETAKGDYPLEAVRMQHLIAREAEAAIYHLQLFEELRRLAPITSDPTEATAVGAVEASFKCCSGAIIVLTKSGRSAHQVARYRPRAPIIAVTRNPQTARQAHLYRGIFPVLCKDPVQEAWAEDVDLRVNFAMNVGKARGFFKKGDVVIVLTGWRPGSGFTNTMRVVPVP
Sequence of 3',5'-cyclic-AMP phosphodiesterase 4B (Homo sapiens) (Q07343 whole entry, looked up): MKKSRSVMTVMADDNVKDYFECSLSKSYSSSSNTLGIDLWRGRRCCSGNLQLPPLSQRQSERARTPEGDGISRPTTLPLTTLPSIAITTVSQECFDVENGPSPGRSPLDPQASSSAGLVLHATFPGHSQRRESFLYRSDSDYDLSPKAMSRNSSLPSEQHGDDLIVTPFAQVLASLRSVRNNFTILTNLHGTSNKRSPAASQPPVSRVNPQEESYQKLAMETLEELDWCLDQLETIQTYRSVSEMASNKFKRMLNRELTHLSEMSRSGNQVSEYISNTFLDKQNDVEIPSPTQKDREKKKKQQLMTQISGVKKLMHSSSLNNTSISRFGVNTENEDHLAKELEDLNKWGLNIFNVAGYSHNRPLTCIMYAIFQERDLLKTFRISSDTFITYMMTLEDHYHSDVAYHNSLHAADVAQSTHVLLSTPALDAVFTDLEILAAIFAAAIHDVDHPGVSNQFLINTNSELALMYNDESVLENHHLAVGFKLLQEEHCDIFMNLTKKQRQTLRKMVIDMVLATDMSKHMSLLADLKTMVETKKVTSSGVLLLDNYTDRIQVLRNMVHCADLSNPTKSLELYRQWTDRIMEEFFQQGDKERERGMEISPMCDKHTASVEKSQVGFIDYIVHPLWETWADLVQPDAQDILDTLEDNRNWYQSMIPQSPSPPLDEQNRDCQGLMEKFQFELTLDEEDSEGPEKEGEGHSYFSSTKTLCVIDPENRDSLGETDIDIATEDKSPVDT
Sequence of Glucocorticoid receptor (Homo sapiens) (P04150 whole entry, looked up): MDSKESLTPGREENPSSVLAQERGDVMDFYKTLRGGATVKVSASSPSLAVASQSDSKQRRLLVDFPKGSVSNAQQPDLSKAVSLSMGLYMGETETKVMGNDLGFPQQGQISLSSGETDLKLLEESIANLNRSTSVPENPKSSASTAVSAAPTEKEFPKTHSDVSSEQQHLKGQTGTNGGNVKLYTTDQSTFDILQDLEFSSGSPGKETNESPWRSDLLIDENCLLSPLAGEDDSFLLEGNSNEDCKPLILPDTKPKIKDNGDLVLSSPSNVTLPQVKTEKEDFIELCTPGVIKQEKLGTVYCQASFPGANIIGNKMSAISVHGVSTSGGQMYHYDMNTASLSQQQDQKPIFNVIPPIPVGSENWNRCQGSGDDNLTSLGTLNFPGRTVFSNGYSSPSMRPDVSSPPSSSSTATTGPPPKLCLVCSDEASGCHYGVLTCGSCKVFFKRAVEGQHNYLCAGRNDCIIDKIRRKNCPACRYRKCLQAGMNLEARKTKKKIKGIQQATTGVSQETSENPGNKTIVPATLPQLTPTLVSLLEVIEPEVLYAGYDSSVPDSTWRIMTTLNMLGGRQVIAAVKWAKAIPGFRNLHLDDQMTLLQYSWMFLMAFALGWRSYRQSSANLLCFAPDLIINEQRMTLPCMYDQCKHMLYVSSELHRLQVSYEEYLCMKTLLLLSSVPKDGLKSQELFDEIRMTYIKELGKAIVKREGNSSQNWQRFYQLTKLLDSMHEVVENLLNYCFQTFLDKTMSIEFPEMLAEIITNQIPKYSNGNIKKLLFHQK
Sequence of Cytochrome P450 3A4 (Homo sapiens) (P08684 whole entry, looked up): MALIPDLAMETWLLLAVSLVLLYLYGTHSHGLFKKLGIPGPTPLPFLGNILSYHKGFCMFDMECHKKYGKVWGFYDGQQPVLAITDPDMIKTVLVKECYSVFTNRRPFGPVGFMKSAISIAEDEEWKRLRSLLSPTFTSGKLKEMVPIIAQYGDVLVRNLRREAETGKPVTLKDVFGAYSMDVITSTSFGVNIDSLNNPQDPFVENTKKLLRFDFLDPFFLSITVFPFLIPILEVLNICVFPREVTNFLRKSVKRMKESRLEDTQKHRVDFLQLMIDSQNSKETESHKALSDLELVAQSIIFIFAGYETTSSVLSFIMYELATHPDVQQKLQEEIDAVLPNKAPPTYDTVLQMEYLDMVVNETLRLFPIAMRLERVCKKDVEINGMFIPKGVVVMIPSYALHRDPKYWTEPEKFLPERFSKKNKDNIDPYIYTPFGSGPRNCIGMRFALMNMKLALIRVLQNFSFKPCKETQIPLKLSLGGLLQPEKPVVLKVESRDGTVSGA
Sequence of Muscarinic acetylcholine receptor M1 (Rattus norvegicus) (P08482 whole entry, looked up): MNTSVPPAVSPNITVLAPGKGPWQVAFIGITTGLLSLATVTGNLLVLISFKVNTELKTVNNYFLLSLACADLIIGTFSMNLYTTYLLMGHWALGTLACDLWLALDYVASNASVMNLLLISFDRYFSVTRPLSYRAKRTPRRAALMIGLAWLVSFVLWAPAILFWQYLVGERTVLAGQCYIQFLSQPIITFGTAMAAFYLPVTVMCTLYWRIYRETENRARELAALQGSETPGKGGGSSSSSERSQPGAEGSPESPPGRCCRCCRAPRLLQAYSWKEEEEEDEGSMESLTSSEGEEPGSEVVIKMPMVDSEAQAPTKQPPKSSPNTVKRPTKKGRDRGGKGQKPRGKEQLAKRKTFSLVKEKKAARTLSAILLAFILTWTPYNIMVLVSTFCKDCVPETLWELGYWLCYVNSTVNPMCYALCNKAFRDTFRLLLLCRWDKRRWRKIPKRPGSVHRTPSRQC
Sequence of Cytochrome P450 2C19 (Homo sapiens) (P33261 whole entry, looked up): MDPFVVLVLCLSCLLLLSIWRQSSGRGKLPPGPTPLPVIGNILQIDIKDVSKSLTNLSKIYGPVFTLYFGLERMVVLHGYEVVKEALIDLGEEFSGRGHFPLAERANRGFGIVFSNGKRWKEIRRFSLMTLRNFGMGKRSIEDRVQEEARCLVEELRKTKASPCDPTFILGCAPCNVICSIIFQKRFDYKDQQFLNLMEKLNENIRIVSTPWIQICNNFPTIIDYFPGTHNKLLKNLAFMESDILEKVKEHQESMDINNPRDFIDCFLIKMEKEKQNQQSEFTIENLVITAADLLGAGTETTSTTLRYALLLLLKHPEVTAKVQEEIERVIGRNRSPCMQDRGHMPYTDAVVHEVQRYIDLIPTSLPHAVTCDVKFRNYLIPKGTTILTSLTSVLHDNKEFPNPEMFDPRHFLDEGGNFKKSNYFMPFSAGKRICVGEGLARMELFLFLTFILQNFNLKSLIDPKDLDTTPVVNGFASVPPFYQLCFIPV

Regarding `COC(=O)[C@@H]1[C@H]2C[C@H]3c4[nH]c5cc(OC)ccc5c4CCN3C[C@@H]2C[C@@H](OC(=O)c2cc(OC)c(OC)c(OC)c2)[C@@H]1OC`, the activity change, negative = inhibition in [1] is -23.7% [at 38 µM]; in experiment [3], 3.19% [at 38 µM]. For the same compound, the Potency is 15.8 µM (active) in [2], more than 46 µM in [4] and more than 46 µM in [5]. The Potency entry in experiment [6], in [7], in [8] and in experiment [9] was “inactive” throughout.

With `COc1cc2c(cc1O)CC[C@@H]1[C@@H]2CC[C@@]2(C)[C@H](O)CC[C@H]12`, the activity change, negative = inhibition is -4.01% [at 38 µM] in experiment [1] and -2.76% [at 38 µM] in experiment [3]. Further, the activity, negative = inhibition in experiment [10] was -17.5% [at 38 µM]. Also, the Potency in [4] and in experiment [5] was more than 46 µM each time. Besides, the Potency entry in [6], in [7], in [12], in experiment [13] and in [17] was “inactive” throughout. Further, the compound was classed as inactive in experiment [11], in experiment [14], in [15] and in experiment [16].

Consider `O=[N+]([O-])c1ccc2c(N=Nc3ccc4ccccc4c3O)c(O)cc(S(=O)(=O)O)c2c1`, for which the activity change, negative = inhibition in experiment [1] is -18.5%; in [3] it was -9.87%. Also, the results for the Potency in experiment [4] and in experiment [5] were more than 46 µM and more than 9.22 µM, respectively. In addition, the Potency result in experiment [7] and in experiment [18] was “inactive” throughout.

As for `COc1nc(N)nc2c1ncn2[C@@H]1C[C@H](O)[C@@H](CO)O1`, the activity change, negative = inhibition in experiment [1] is 5.07%; in experiment [3] it was 4.99%. Moreover, in experiment [10], the activity, negative = inhibition is 11.5%. Moreover, the Potency in experiment [4] was more than 46 µM; in experiment [5], more than 9.22 µM. Also, the Potency result in [6] and in [7] was “inactive” in each case.

In the case of `COC(=O)[C@H]1[C@H]2C[C@H]3c4[nH]c5ccccc5c4CCN3C[C@@H]2CC[C@@H]1O`, the activity change, negative = inhibition is 3.48% [at 38 µM] and 8.69% [at 38 µM] in experiment [1]; -14.1% [at 38 µM] in [3]. Also, the activity, negative = inhibition in experiment [10] was 1% [at 38 µM] and -19.7% [at 38 µM]. The Potency result in experiment [6], in experiment [7] and in experiment [17] was “inactive” throughout. Besides, the compound was called inactive in experiment [11], in experiment [19], in experiment [14], in experiment [15] and in experiment [16].

With `Cc1ccc(SCN2CCCCC2)cc1` (tested in a mixture with another compound), in [1], the activity change, negative = inhibition is -5.94%. Moreover, the Potency is 3.98 µM (active) in experiment [2], more than 46 µM in experiment [4] and more than 9.22 µM in experiment [5]. The Potency result in experiment [6] and in [7] was “inactive” each time.

In the case of `CC(C)[C@@H]1O[C@H](/C=C\c2ccccc2)OCC1(C)C`, the activity change, negative = inhibition in experiment [1] is -2.98%; in [3], 26.7%. Also, the activity, negative = inhibition in experiment [10] is 8.84%. Besides, the Potency is more than 46 µM in experiment [4] and more than 9.22 µM in experiment [5]. The Potency entry in experiment [6], in [7] and in experiment [18] was “inactive” in each case.

(Values after PubChem BioAssay (NCATS).)
